# From PubChem BioAssay (NCATS)
# Results filed as inconclusive are left out. Where a call stands in place of a potency, no number is given. Active and inactive are the calls of the source. Unless noted, calls follow the shape of the dose curve; as a rule, active = well fitted curve in the direction sought with a large enough effect; inconclusive = small, poorly fitted or top-dose-only effect, or another doubt; inactive = no such curve, though single readings can be large; an effect the other way counts as inactive or inconclusive.
# Tests used:
# [1] = biological target: Catechol O-methyltransferase (Homo sapiens) (UniProt P21964); assay: Confirmatory Screen for Target Class Profiling of Small Molecule Inhibitors of Methyltransferases (AID 1745852); conditions: MTase-Glo luminescence, SAH detection, recombinant enzyme; measured here: COMT max response; stronger effect = lower value
# Catechol O-methyltransferase (Homo sapiens), sequence (P21964 whole entry, looked up): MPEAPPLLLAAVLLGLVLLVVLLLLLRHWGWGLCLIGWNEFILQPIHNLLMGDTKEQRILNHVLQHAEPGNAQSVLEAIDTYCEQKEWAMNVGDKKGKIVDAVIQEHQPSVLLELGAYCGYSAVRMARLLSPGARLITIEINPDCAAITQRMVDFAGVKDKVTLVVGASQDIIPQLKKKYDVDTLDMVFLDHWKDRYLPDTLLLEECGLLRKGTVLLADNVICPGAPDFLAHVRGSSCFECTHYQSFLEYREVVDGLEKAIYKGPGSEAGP
# [2] = biological target: Guanidinoacetate N-methyltransferase (Homo sapiens) (UniProt Q14353); assay: as above; conditions: MTase-Glo luminescence, SAH detection, recombinant enzyme; activity change, negative = inhibition: at 85.7 µM (top of the series) unless noted
# [3] = biological target: Nicotinamide N-methyltransferase (Homo sapiens) (UniProt P40261); assay: as above; conditions: MTase-Glo luminescence, SAH detection, recombinant enzyme; measured here: NNMT max response; stronger effect = lower value
# Nicotinamide N-methyltransferase (Homo sapiens), sequence (P40261 whole entry, looked up): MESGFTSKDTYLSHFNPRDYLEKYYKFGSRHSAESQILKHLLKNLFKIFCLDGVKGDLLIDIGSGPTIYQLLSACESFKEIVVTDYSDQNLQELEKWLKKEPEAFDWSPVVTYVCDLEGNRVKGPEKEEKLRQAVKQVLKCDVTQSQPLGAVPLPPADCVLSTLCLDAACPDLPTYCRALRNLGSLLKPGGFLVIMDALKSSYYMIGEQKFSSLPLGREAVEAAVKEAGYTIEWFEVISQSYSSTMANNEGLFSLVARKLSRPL
# [4] = biological target: Phenylethanolamine N-methyltransferase (Homo sapiens) (UniProt P11086); assay: as above; conditions: MTase-Glo luminescence, SAH detection, recombinant enzyme; measured here: PNMT max response; stronger effect = lower value
# Phenylethanolamine N-methyltransferase (Homo sapiens), sequence (P11086 whole entry, looked up): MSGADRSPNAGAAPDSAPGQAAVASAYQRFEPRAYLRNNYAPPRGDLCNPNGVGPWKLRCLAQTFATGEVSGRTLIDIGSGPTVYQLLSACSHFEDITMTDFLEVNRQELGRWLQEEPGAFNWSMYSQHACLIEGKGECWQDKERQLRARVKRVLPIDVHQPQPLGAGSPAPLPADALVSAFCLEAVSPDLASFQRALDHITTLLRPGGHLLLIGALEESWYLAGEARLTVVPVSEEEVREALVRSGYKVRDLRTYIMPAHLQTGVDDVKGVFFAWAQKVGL
# [5] = biological target: ATP-dependent 6-phosphofructokinase (Trypanosoma brucei brucei) (UniProt O15648); assay: qHTS Assay to Find Inhibitors of T. brucei phosphofructokinase: hit validation (AID 492961); also: potency is read from the fitted curve at half-maximal effect;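 as to activity change, negative = inhibition: luminescence reports ADP formed as PFK phosphorylates fructose-6-phosphate with ATP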; conditions: T. brucei PFK, ADP-Glo luminescence; series mostly up to 51.4 µM
# ATP-dependent 6-phosphofructokinase (Trypanosoma brucei brucei), sequence (O15648 whole entry, looked up): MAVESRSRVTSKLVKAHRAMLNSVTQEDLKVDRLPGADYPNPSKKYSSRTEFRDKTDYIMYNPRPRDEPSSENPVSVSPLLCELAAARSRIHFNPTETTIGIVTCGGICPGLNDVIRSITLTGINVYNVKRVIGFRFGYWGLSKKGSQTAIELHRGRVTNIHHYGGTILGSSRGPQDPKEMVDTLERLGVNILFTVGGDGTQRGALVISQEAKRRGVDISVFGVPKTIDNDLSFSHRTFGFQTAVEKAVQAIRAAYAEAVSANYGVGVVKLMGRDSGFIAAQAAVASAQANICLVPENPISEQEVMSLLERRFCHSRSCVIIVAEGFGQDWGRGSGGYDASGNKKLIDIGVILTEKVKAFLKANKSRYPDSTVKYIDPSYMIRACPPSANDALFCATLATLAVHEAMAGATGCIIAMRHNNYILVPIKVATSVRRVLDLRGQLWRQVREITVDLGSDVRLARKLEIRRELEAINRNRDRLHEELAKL
# Method in brief: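 In this biochemical qHTS validation, titrated compounds were tested against 1.25 nM PFK with 0.1 mM ATP and 0.5 mM F6P. Percent activity came from controls lacking or containing enzyme.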
# [6] = biological target: Luciferin 4-monooxygenase (Photinus pyralis) (UniProt P08659); assay: Biochemical firefly luciferase enzyme assay for NPC (AID 624030); also: nearly all actives have a fitted effect of over 70% in size; also: potency is read from the fitted curve at half-maximal effect;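 as to activity change, negative = inhibition: purified P. pyralis luciferase at 10 nM with luciferin and ATP substrate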; conditions: purified P. pyralis luciferase, luminescence, 5 min; series mostly up to 58.6 µM
# Luciferin 4-monooxygenase (Photinus pyralis), sequence (P08659 whole entry, looked up): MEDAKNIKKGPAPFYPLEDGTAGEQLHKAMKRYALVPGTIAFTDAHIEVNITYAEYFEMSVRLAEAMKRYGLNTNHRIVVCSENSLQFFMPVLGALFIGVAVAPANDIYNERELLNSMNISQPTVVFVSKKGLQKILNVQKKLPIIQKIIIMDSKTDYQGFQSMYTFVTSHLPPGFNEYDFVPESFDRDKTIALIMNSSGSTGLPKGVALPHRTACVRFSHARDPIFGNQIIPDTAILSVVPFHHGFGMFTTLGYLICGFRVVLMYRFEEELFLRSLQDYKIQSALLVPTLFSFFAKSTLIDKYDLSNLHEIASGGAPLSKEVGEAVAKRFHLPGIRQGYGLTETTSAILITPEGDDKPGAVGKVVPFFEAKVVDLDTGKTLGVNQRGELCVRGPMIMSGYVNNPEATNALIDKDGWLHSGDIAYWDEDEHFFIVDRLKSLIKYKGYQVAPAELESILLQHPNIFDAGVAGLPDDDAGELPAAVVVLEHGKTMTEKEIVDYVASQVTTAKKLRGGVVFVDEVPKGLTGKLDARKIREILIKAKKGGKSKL
# Method in brief: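 Direct inhibition of firefly luciferase enzyme (10 nM final, 50 mM Tris Acetate) assessed by luminescence within 5 minutes. Percent activity scaled between DMSO and PTC124 positive control, with concentration-effect curves classified by fit quality and response.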
# [7] = system: CP185; assay: qHTS profiling for inhibitors of Plasmodium falciparum proliferation (AID 504749); also: nearly all actives have a fitted effect of over 60% in size; also: potency is read from the fitted curve at half-maximal effect; conditions: P. falciparum in erythrocytes, SYBR Green DNA, 72 h; series mostly up to 28.7 µM
# Method in brief: (§1)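 Infected RBCs, 0.3% parasitemia/2.5% Hct final; cpd 72 h, 37 C, 5% CO2; lysis buffer with saponin/triton/SYBR Green I, o/n RT dark; FI 485/535; norm. to artemisinin (0.29 uM) and DMSO.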
# [8] = system: CP192; assay: as above; conditions: P. falciparum in erythrocytes, SYBR Green DNA, 72 h; series mostly up to 28.7 µM
# Method in brief: as §1
# [9] = system: CP286; assay: as above; conditions: P. falciparum in erythrocytes, SYBR Green DNA, 72 h; series mostly up to 28.7 µM
# Method in brief: as §1
# [10] = system: DFO2036; assay: as above; conditions: P. falciparum in erythrocytes, SYBR Green DNA, 72 h; series mostly up to 28.7 µM
# Method in brief: as §1
# [11] = system: HB3; assay: as above; conditions: P. falciparum in erythrocytes, SYBR Green DNA, 72 h; series mostly up to 28.7 µM
# Method in brief: as §1
# [12] = system: P94_40; assay: as above; conditions: P. falciparum in erythrocytes, SYBR Green DNA, 72 h; series mostly up to 28.7 µM
# Method in brief: as §1
# [13] = system: PC49; assay: as above; conditions: P. falciparum in erythrocytes, SYBR Green DNA, 72 h; series mostly up to 28.7 µM
# Method in brief: as §1
# [14] = system: TAB113; assay: as above; conditions: P. falciparum in erythrocytes, SYBR Green DNA, 72 h; series mostly up to 28.7 µM
# Method in brief: as §1
# [15] = biological target: Cytochrome P450 3A4 (Homo sapiens) (UniProt P08684); assay: qHTS Assay for Activators of Cytochrome P450 3A4 (AID 885); conditions: recombinant CYP3A4, Luciferin-PPXE luminescence, 60 min; series mostly up to 57.1 µM; also: nearly all actives have a fitted effect of over 65% in size
# Cytochrome P450 3A4 (Homo sapiens), sequence (P08684 whole entry, looked up): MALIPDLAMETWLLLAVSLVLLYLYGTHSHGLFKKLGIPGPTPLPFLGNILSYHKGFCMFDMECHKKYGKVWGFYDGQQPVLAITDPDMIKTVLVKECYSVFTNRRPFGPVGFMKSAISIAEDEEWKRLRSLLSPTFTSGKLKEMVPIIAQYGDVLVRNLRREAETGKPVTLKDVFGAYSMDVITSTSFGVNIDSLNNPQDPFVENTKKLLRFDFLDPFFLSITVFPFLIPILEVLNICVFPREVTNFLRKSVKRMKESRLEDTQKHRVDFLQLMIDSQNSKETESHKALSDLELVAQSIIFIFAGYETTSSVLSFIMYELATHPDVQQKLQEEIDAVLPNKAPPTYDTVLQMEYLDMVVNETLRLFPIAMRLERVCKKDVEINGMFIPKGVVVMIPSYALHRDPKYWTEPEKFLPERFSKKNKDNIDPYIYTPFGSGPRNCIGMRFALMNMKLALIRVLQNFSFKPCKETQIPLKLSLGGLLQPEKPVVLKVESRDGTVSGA
# Method in brief: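 Quantitative HTS format: compounds preincubated with 20nM human CYP3A4 and Luciferin-PPXE substrate at KM, reaction started by NADPH regeneration, stopped after 60 min, luciferase luminescence read 20 min later.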
# [16] = biological target: Peroxisome proliferator-activated receptor delta (Homo sapiens) (UniProt Q03181); assay: qHTS assay for small molecule antagonists of peroxisome proliferator-activated receptor delta signaling (AID 588535; active = well fitted inhibition curve with a large enough effect in the signal ratio, with a control signal flat, not every such curve was filed as active; the % refers to the signal ratio); conditions: HEK293T PPARd-UAS-bla, beta-lactamase FRET ratio, 18 h; series mostly up to 76.7 µM
# Peroxisome proliferator-activated receptor delta (Homo sapiens), sequence (Q03181 whole entry, looked up): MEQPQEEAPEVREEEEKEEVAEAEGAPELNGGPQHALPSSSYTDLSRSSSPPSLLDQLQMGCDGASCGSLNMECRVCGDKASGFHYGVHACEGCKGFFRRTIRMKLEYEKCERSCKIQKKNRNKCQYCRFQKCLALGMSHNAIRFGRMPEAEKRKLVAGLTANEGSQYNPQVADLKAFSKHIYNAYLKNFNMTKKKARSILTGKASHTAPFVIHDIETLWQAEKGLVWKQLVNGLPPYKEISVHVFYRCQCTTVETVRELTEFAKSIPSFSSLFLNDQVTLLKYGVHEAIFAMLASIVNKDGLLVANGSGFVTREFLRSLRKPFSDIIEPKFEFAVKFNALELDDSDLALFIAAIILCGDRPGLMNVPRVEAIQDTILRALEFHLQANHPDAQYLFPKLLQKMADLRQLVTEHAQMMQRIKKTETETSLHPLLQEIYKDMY
# Method in brief: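 HEK293T PPAR-delta-UAS-bla cells, 4000/well, 2% charcoal/dextran FBS; 5 h 37 C; cpd titration; 18 h 37 C; CCF4 2 h RT; FI 460/530 nm; Hill fit → IC50, efficacy.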
# [17] = Cell Viability - LYMP2-004 (AID 966); conditions: LYMP2-004 lymphoblastoid cell viability, qHTS; series mostly up to 92.2 µM; also: nearly all actives have a fitted effect of over 65% in size
# Method in brief: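 Lymphoblastoid LYMP2-004 cells, 2500 per well, were preincubated for 5 hr and then treated with compound for 24 h at 37 C in complete medium. Viability was read as cellular ATP by CellTiter-Glo luminescence, and AC50 values were taken from Hill fits to concentration-response data.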
# [18] = biological target: Androgen receptor (Homo sapiens) (UniProt P10275); assay: qHTS assay for small molecule antagonists of androgen receptor signaling (AID 588516; active = well fitted curve in the direction sought with a large enough effect in the signal ratio, with a control signal flat, not every such curve was filed as active; the % refers to the signal ratio); conditions: AR-UAS-bla HEK293, beta-lactamase ratio, antagonist mode, 16 h; series mostly up to 76.8 µM
# Androgen receptor (Homo sapiens), sequence (P10275 whole entry, looked up): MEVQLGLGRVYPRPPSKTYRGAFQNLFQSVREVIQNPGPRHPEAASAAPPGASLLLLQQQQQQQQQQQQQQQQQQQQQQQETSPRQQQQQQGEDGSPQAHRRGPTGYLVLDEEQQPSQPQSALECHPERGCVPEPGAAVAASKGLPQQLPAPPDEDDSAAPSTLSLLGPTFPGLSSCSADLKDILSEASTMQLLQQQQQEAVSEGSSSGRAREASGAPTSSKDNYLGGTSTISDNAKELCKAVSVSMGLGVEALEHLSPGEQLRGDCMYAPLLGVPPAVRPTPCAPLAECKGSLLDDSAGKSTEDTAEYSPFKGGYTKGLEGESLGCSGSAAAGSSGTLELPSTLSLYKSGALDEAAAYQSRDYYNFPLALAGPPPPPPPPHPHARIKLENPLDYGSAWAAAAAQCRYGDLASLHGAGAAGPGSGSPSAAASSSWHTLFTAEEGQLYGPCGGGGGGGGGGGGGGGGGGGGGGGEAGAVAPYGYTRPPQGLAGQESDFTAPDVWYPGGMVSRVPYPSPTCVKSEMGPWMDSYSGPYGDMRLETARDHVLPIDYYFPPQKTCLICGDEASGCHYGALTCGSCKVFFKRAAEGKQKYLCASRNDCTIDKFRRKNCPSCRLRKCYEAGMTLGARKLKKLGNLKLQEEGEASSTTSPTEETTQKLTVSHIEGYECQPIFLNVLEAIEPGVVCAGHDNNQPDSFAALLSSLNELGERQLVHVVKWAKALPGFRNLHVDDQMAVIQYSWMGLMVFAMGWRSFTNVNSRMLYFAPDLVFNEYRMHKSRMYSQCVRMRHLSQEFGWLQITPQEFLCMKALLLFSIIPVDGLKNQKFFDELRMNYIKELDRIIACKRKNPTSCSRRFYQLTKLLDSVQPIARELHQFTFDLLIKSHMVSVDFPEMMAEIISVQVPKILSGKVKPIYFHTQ
# Method in brief: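 Compounds tested in titration against 10 nM R1881 in AR-responsive bla reporter HEK 293 cells; CCF4 fluorescence (460/530 nm) after 16 h exposure gave IC50 and efficacy.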
# [19] = biological target: Glutathione peroxidase 1 (Homo sapiens) (UniProt P07203); assay: Primary qHTS Assay for Inhibitors of Recombinant Selenoprotein Glutathione Peroxidase 1 (GPX1) (AID 1845191); conditions: recombinant GPX1, GR-coupled NADPH fluorescence, 15 min; series mostly up to 48.8 µM; also: nearly all actives have a fitted effect of over 65% in size
# Glutathione peroxidase 1 (Homo sapiens), sequence (P07203 whole entry, looked up): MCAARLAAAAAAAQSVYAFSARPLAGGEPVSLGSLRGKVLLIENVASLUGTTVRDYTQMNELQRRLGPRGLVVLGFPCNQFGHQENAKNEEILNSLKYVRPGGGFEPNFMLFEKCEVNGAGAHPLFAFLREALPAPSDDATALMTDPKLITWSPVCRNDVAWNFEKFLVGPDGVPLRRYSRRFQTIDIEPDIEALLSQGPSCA
# Method in brief: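 10 nM GPX1 + cpd, 30 min RT; start w/ 1 mM GSH, 0.5 mM cumene hydroperoxide, 0.5 mM NADPH, 100 nM GR, 0.01% BSA; buffer 50 mM Tris-HCl pH 7.5, 2 mM EDTA, 150 mM NaCl; Fl 340/450, 0 & 15 min.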
# [20] = qHTS assay to identify small molecules that stimulate interleukin-8 (IL-8) secretion (AID 651758; active = well fitted activation curve with a large enough effect in the signal ratio; the % refers to the signal ratio); conditions: HTRF ratio (665/615); series mostly up to 92.2 µM
# Method in brief: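 Secreted IL-8 measured by TR-FRET sandwich (cryptate and XL665 antibodies) from THP-1 cells exposed to compound overnight (16 hrs, 37 C).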
compound,measurement,setting,value
COc1ccc(-c2cc([C@H]3CN4CC[C@H]3C[C@@H]4CN)nc(C)n2)cc1OC,activity,[1],2.55%
same,"activity change, negative = inhibition",[2],1.77%
same,activity,[3],-94.2%
same,activity,[4],2.63%
C[C@]12CC[C@H](OS(=O)(=O)O)CC1=CCC1C2CC[C@]2(C)C(=O)CC[C@@H]12 (stereo not given in full),Potency,[5],inactive
same,Potency,[6],inactive
same,Potency,[7],inactive
same,Potency,[8],inactive
same,Potency,[9],inactive
same,Potency,[10],inactive
same,Potency,[11],inactive
same,Potency,[12],inactive
same,Potency,[13],inactive
same,Potency,[14],inactive
CC[C@H]1CN2CC[C@H]1C[C@@H]2CNCc1ccc(-c2ccccc2)cc1,activity,[1],3.75%
same,"activity change, negative = inhibition",[2],4.44%
same,activity,[3],4.25%
same,activity,[4],-4.01%
C[C@H]1C2Cc3ccc(O)cc3[C@]1(C)CCN2CC1CC1,Potency,[6],inactive
CC(C)(O)C1C2OC(=O)C1[C@]1(O)C[C@H]3O[C@]34C(=O)O[C@H]2[C@]14C (stereo not given in full) (tested in a mixture with another compound),Potency,[5],inactive
same,Potency,[6],inactive
same,Potency,[7],inactive
same,Potency,[8],inactive
same,Potency,[9],inactive
same,Potency,[10],inactive
same,Potency,[11],inactive
same,Potency,[12],inactive
same,Potency,[13],inactive
same,Potency,[14],inactive
Oc1ccc2c3c1O[C@H]1[C@@H](O)CC[C@@]4(O)C(C2)N(CC2CCC2)CCC314 (stereo not given in full),Potency,[5],inactive
same,Potency,[6],inactive
same,Potency,[7],inactive
same,Potency,[8],inactive
same,Potency,[9],inactive
same,Potency,[10],inactive
same,Potency,[11],inactive
same,Potency,[12],inactive
same,Potency,[13],inactive
same,Potency,[14],inactive
CC(=O)NC[C@H]1C[C@@H]2CCN1C[C@@H]2c1cc(-c2ccc3ccccc3c2)nn1C,activity,[1],4.95%
same,"activity change, negative = inhibition",[2],4.16%
same,activity,[3],1.11%
same,activity,[4],2.7%
C=C[C@H]1CN2CC[C@H]1C[C@@H]2CNC(=O)Nc1ccc(Br)cc1,activity,[1],4.06%
same,"activity change, negative = inhibition",[2],-0.845%
same,activity,[3],-5.4%
same,activity,[4],4.01%
CN(CCc1ccccn1)C[C@H]1CN2CC[C@H]1C[C@@H]2CNC(=O)Nc1ccsc1,activity,[1],-2.73%
same,"activity change, negative = inhibition",[2],6.86%
same,activity,[3],0.703%
same,activity,[4],-0.547%
COc1cc2c(cc1O)C[C@H]1c3c(cc(OC)c(O)c3-2)CCN1C,Potency,[15],inactive
[Hg+][c]1ccccc1,Potency,[5],11.2 µM (active)
same,Potency,[6],8.09 µM (active)
same,Potency,[7],inactive
same,Potency,[8],12 µM (active)
same,Potency,[9],inactive
same,Potency,[10],inactive
same,Potency,[11],inactive
same,Potency,[12],inactive
same,Potency,[13],3.55 µM (active)
same,Potency,[14],inactive
COC1=CC(=O)OC(CCc2ccccc2)C1 (stereo not given),Potency,[15],inactive
COC1=CC(=O)O[C@@H](/C=C/c2ccc3c(c2)OCO3)C1,Potency,[15],inactive
same,Potency,[16],inactive
Clc1ccc2ccccc2c1,Potency,[17],inactive
same,Potency,[18],inactive
same,Potency,[16],inactive
COc1cc(OC)c(/C=C2/C(=O)Nc3ccccc32)c(OC)c1,Potency,[15],inactive
Cc1ccc(-n2nccn2)c(C(=O)N2CCN(c3nc4cc(Cl)ccc4o3)CC[C@H]2C)c1,Potency,[19],inactive
C[C@]12CC[C@H]3[C@@H](CCC4=CC(=O)CC[C@@]43C)[C@@H]1CC[C@@H]2O,Potency,[5],inactive
same,Potency,[6],inactive
same,Potency,[7],inactive
same,Potency,[8],inactive
same,Potency,[9],inactive
same,Potency,[10],inactive
same,Potency,[11],inactive
same,Potency,[12],inactive
same,Potency,[13],inactive
same,Potency,[14],inactive
CCCCOC(=O)c1ccnc2cc(C(OCCN3CCCCC3)c3ccccc3C)sc12 (stereo not given),Potency,[19],inactive
CN1[C@@H]2CC(O)C[C@H]1[C@@H]1O[C@@H]12 (stereo not given in full),Potency,[19],inactive
S=C(S)N1CCCC1,Potency,[15],inactive
C=CCN1CC[C@]2(C)c3cc(O)ccc3CC1[C@@H]2C,Potency,[19],inactive
CC(=O)C1=C(O)[C@@H]2[C@H]3c4c[nH]c5cccc(c45)C[C@H]3C(C)(C)N2C1=O,Potency,[19],inactive
c1ccc(-c2ccccc2)cc1,Potency,[17],inactive
same,Potency,[18],inactive
same,Potency,[16],inactive
same,Potency,[20],inactive
O=C(O)c1ccnc2cc(C(OCCN3CCC(F)(F)CC3)c3ccccc3Cl)[nH]c12 (stereo not given),Potency,[19],inactive
ClCBr,Potency,[17],inactive
same,Potency,[20],inactive
Brc1ccccc1,Potency,[18],inactive
Cc1cccc([N+](=O)[O-])c1,Potency,[17],inactive
c1nc[nH]n1,Potency,[15],inactive
same,Potency,[17],inactive
CCSC(=O)Cl,Potency,[18],inactive
CC(C)(C)OOC(C)(C)C,Potency,[20],inactive
Cc1ccc2ccccc2c1,Potency,[17],inactive
same,Potency,[18],inactive
same,Potency,[16],inactive
CC(C)(C)OO,Potency,[17],inactive
same,Potency,[18],inactive
same,Potency,[16],inactive
same,Potency,[20],inactive
O=C=NC1CCCCC1,Potency,[20],inactive
Cc1ccccc1N,Potency,[15],inactive
same,Potency,[16],inactive
same,Potency,[20],inactive
COc1ccc(C=O)cc1OC,Potency,[17],inactive
c1ccc2c(c1)CCCC2,Potency,[18],inactive
C=CC(=O)OCC,Potency,[17],inactive
same,Potency,[16],inactive
O=NN(c1ccccc1)c1ccccc1,Potency,[20],inactive
OCC1CO1 (stereo not given),Potency,[16],inactive
